RORgamma inh: ROR gamma (mouse) transcription inhibition. P51450. Drosophila S2 Gal4-RORgamma UAS-luciferase reporter, 20 h. Potency, µM (doses to about 53.6 µM), without a hit: at the highest dose activity change, negative = inhibition, usual class: inhibitors. 5.4% of 310,000 active; note: potency is the fitted concentration of half-maximal effect; nearly all actives have a fitted effect of over 60% in size
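A Gal4/UAS one-hybrid system in insect cells: metallothionein-promoter Gal4–ROR gamma fusion plus Photinus luciferase reporter. Copper sulfate 700 uM final, 20 hr ambient incubation, luminescent detection after 10 min with reagent.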
TSHR antagonist: human thyrotropin receptor antagonism; P16473; TSHR-expressing cells, TSH-stimulated cAMP HTRF, 2 h; stronger effect = lower value; activity change, negative = inhibition, % at 11.5 µM; 0.2% of 330,000 active;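 active = activity change below a set negative limit, meaning inhibition stronger than a set level, cut at about -70% in these data; inconclusive = activity change between two set negative limits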
Target sequence (P16473 whole entry, looked up): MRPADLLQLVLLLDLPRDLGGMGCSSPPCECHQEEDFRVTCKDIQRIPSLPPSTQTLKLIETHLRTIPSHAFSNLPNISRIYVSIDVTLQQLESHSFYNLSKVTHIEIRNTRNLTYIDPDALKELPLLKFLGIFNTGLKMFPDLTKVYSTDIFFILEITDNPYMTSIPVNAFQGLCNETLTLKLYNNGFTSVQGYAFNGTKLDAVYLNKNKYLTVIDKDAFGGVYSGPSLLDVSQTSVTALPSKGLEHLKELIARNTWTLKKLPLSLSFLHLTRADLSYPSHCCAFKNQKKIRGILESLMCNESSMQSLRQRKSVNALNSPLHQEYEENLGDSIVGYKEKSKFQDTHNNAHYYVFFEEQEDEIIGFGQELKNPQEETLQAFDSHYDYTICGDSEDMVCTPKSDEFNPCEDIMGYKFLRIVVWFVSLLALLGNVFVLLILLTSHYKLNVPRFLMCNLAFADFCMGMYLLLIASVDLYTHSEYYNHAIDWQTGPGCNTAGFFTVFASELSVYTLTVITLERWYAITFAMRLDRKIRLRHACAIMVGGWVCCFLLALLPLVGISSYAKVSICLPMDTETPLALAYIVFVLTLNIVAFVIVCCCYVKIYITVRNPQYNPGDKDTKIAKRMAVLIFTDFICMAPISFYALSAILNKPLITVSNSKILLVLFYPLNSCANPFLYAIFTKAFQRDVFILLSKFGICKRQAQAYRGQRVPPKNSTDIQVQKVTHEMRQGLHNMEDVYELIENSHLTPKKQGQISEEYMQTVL
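Inhibition of cAMP made by TSHR-expressing cells under TSH stimulation (4nM final, EC80; 2 h, 37 deg C) is quantified with a one-step lysis HTRF kit, anti-cAMP cryptate versus cAMP-d2.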
VP16 counter: Gal4-VP16 reporter inhibition counter-screen; Drosophila S2 Gal4-VP16 UAS-luciferase, luminescence, 20 h; Potency, µM (doses to about 53.6 µM), without a hit: top-dose activity, negative = inhibition, usual class: inhibitors; 3.5% of 310,000 active; AID 2546;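 note: Gal4-VP16 expression switched on by copper sulfate through the metallothionein promoter; potency is the fitted concentration of half-maximal effect; nearly all actives have a fitted effect of over 50% in size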
FBPA coupling cs: inhibits coupling enzyme system, counter-screen for aldolase hits | activity change, negative = inhibition, % at 58.2 µM, hits read low | coupling enzyme system counterscreen, AmpLite Red fluorescence | 0.67% of 290,000 active | AID 2472; in the data active = activity change below about -30%
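Counterscreen lacking aldolase: glyceraldehyde-3-phosphate coupling-enzyme reagent preincubated 10 min at RT with compound (at 57.5 uM final), then substrate/coupling system with AmpLite Red added; fluorescence read at 525/598 nm after 20 min RT.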
ELG1 DNA repair: inhibitors of ELG1-dependent DNA repair in HEK293T cells. Potency, µM (top dose mostly 46.1 µM), inactives show top-dose activity change, negative = inhibition, hits mostly inhibitors. HEK293T ELG1-luciferase reporter, luminescence, 16 h; DNA damage induced by 5-fluorouridine. 2.3% of 330,000 active; note: potency is the fitted concentration of half-maximal effect; nearly all actives have a fitted effect of over 55% in size
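Cells (2,000 per well) received 5-fluorouridine plus test compound or DMSO and were incubated 16 hr at 37 °C, 5% CO2. Luciferase activity was read by luminescence 30 min after ONE-Glo addition; signal suppression marked inhibition of damage-induced ELG1 function.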
* marks the source's active call; other numbers are inactive results; ? = inconclusive; nt = not tested or not shown; [ ] = remark or other dose. Sampled rows, rich in hits. Any-hit rate of the full collection: about 8%. Unless noted, calls come from the whole dose curve; as a rule, active = well fitted curve in the direction sought with a large enough effect; inconclusive = small, poorly fitted or top-dose-only effect, or another doubt; inactive = no such curve, though single readings can be large; an effect the other way counts as inactive or inconclusive. % is set by controls: 0 for no effect and ±100 for the full control effect.

SMILES	RORgamma inh	TSHR antagonist	VP16 counter	FBPA coupling cs	ELG1 DNA repair
COc1ccccc1N(C)S(=O)(=O)c1ccc(C(=O)NC(C)(C)C)cc1	-44.5%	-15.0	1.7%	4.3	?
CC[C@H](C)[C@H](NC(=O)[C@H](CC(C)C)NC(=O)[C@@H](N)CO)C(=O)NCC(=O)N[C@@H](CCCCN)C(=O)N[C@H](C(=O)O)C(C)C	2.7%	nt	-5.3%	1.3	nt
Cc1cccc(NC(=S)NC(=O)c2cccs2)n1	3.55µM*	16.3	?	2.1	?
C=CCNC(=S)NNc1nc2sc3c(c2c(=O)[nH]1)CC(C)(C)OC3	5.62µM*	-7.6	10µM*	1.1	-3.5%
CCOCCCNC(=S)Nc1cc(OCC)c(NC(=O)c2ccco2)cc1OCC	7.94µM*	-11.6	-3.9%	-9.7	?
CCC(Sc1ccccn1)C(=O)Nc1cccc([N+](=O)[O-])c1 (stereo not given)	15.8µM*	5.2	?	-10.5	10.0%
CC(C)n1nnc2cc(C(=O)O)ccc21	11.7%	nt	-7.2%	-0.7	nt
O=C(NNc1cccc(Cl)c1)c1cccnc1Oc1ccccc1	9.1%	4.2	-7.5%	0.2	?
COc1ccccc1NS(=O)(=O)c1cccc2cccnc12	0.6%	-10.4	24.8%	-10.1	21.2%
N=C1SCC(=O)N1c1nc(-c2ccccc2)cs1	8.91µM*	-28.9	-4.5%	0.3	?
Cc1noc(C)c1C(=O)N1CCC[C@@]2(CCN(C(=O)Nc3ccccc3)C2)C1	0.5%	nt	-7.2%	-0.6	nt
CCOC(=O)c1csc(NC(=O)CC2CCCC2)n1	11.2µM*	-5.5	-19.8%	0.5	9.2%
CCN1CNC(=S)N(c2cccc(C)c2C)C1	11.2µM*	-6.3	?	2.0	4.4%
Cc1cc(C)c(OCC(=O)Nc2ccccc2N2CCOCC2)c(C)c1	33.9%	-12.5	-6.7%	-0.6	0.82µM*
Cc1ccc(NC(=O)CN(C)C(=O)c2cccc(-n3cccc3)c2)cc1	nt	-5.5	nt	nt	4.4%
Clc1ccc(CNc2nc(CN3CCOCC3)nc3scc(-c4ccccc4)c23)cc1	11.2µM*	12.8	8.91µM*	0.2	?
COc1ccc(-c2oc3ccccc3c(=O)c2OC(C)=O)cc1	7.08µM*	-0.4	?	-1.0	4.0%
CCOc1cc(NS(=O)(=O)CC)c(OCC)cc1NC(=O)c1ccco1	?	19.2	16.6%	-21.0	16.4µM*
COc1ccc(/C=C/C(=O)NC(=S)N2CCN(C)CC2)cc1	5.62µM*	2.1	?	1.6	?
CN1CCN(CC(=O)Nc2sc3c(c2C(=O)Nc2ccccc2)CCCC3)CC1	-13.8%	-4.4	-21.2%	nt	15.4%
COCCNc1nc(-c2cccc(OC)c2)nc2ccccc12	0.6%	nt	3.0%	-5.0	nt
Fc1cccc(/C=C2\CCCC3=C2NC(=S)NC3c2cccc(F)c2)c1 (stereo not given)	2.82µM*	-4.2	3.55µM*	0.1	?
CC(C)CC(/C(O)=C(\C#N)c1nc2ccccc2[nH]1)N1C(=O)c2ccccc2C1=O (stereo not given)	7.94µM*	18.4	20µM*	-3.7	?
COc1ccc(CC(=O)NC2CC2)cc1OC	-5.4%	1.0	11.2%	1.9	-5.8%
CSc1sc(-c2n[nH]c(=S)n2C)c2c1C=CCC2	?	2.0	-4.5%	-33.7*	-16.3%
SMILES	RORgamma inh	TSHR antagonist	VP16 counter	FBPA coupling cs	ELG1 DNA repair
C[C@@]1(C(NS(=O)(=O)c2cccc3cccnc23)c2ccc(-c3ccccc3)cc2)C[C@H]1C1CCCCC1 (stereo not given in full)	-37.9%	nt	-7.9%	-3.1	nt
CC(=O)c1cccc(NC(=O)c2cccc(S(=O)(=O)N3CCOCC3)c2)c1	?	9.6	-3.5%	-2.0	?
S=c1nc[nH]c2c1[nH]c1ccccc12	11.2µM*	154.1	0.2%[0.365 µM]	0.4	18.2%
COc1ccccc1CNc1ccnc(-c2cccnc2)n1	5.1%	nt	0.2%	2.6	nt
NC(=S)N/N=C/c1ccc(C23CC4CC(CC(C4)C2)C3)cc1	0.447µM*	-21.9	2.82µM*	2.1	4.7%
COc1ccc(N2CCN(CC(=O)Nc3ccccc3C(=O)NCc3ccccc3)CC2)cc1	nt	-8.5	nt	nt	7.08µM*
C=CCn1c(SCC(=O)Nc2ccc(C(=O)O)cc2)nc2scc(-c3ccccc3)c2c1=O	nt	-16.5	nt	nt	-1.4%
NC(=O)OC[C@H](O)COc1ccc(Cl)cc1	3.9%[2.98 µM]	nt	-9.4%[17 µM]	1.0	nt
Cc1ccc2c(c1)Oc1ccc(NC(=O)CCl)cc1C(=O)N2	10µM*	-8.2	17.8µM*	2.9	?
Cc1ccc(S(=O)(=O)N2CC(C)C(=O)CC2C)cc1 (stereo not given)	-0.5%	-14.3	5.4%	0.3	0.7%
COc1ccc(Cn2c(SCC#N)nc3ccc(N4CCOCC4)cc3c2=O)cc1	10µM*	-15.0	?	-28.1	?
CN(C)C(CNS(=O)(=O)c1ccc(Cl)cc1F)c1ccco1 (stereo not given)	nt	nt	nt	nt	18.2%
FC(F)Oc1ccc(NC(=S)NC2CCCCCCC2)cc1	3.55µM*	-11.0	10µM*	-2.3	19.0%
CCNC(=O)N1c2ccc(OC)cc2C(C)=CC1(C)C	?	2.3	3.7%	-40.3*	9.6%
O=c1cc(-c2ccccc2)oc2c(O)c(O)ccc12	?	nt	?	-9.0	nt
Cc1ccc(-c2cc(-c3ccc(C)cc3O)[nH]n2)cc1	3.98µM*	-9.2	7.08µM*	-2.8	?
c1cncc(-c2nc(-n3ccnc3)c3ccccc3n2)c1	-2.1%	nt	-0.9%	0.7	nt
CN(C)c1ccc(-c2ccc3c(=O)c4ccccc4n(C)c3c2)cn1	?	13.1	-3.8%	-0.6	?
Cc1ccc(Cl)cc1NC(=S)NN	8.91µM*	0.1	?	2.1	-4.1%
Cc1ccc(S(=O)(=O)N(CC(=O)c2ccc(Cl)cc2)C(=O)N2CCN(C)CC2)cc1	nt	8.5	nt	nt	17.6%
CS(=O)(=O)N(CCc1ccccc1)CC(=O)N1CCN(Cc2ccc3c(c2)OCO3)CC1	35.4%	nt	?	0.5	nt
Nc1nc2ccccc2n1/N=C/c1ccc2c(c1)OCO2	10µM*	-2.5	?	-6.2	?
O=C1c2ccccc2C(=O)C1c1ccncc1	?	-13.7	11.2µM*	-1.2	?

From PubChem
